Compounds with a hit are over-represented: about 4.8% of the library has one in this group of screens.
S2 tox – Viability Counterscreen for Primary qHTS for Inhibitors of ATXN expression; S2 cells (HEK-293 line with an ATXN2-luciferase reporter) viability, CellTiter-Fluor protease fluorescence, 24 h; 400,000 tested, 0.49% active; Potency, µM (top dose mostly 56.7 µM), hits mostly cytotoxic; AID 651635, 2014; further: potency means the concentration at half of the fitted maximal effect; nearly all actives have a fitted effect of over 40% in size
D3 ag – qHTS of D3 Dopamine Receptor Agonist: qHTS; D(3) dopamine receptor (Homo sapiens), P35462; D3R DiscoveRx beta-arrestin cells, luminescence, 90 min; max activation, %; 410,000 tested, 0.58% active; in the data active means max activation above about 30%; further: 0% is about no effect
Target sequence (P35462 whole entry, looked up): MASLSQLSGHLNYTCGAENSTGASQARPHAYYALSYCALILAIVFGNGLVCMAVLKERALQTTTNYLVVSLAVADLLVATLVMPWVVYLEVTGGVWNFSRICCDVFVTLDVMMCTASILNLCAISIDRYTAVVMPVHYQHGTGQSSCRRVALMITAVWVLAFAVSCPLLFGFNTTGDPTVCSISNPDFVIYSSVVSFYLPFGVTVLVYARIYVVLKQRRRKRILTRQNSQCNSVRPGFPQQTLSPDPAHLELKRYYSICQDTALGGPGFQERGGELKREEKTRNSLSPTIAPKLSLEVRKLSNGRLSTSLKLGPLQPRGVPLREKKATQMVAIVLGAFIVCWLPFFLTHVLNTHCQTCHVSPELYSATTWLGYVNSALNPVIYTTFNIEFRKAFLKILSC
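Cells at 1500/well, incubated overnight, then treated with pinned compounds (dopamine as control) for 90 min at 37 degrees C. DiscoveRx reagent added for 30 - 60 minutes at room temperature; luminescence read.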
HepG2 tox – qHTS for Inhibitors of TGF-b: Cytotox Counterscreen. HepG2 CAGA-GFP viability, ATP luminescence, 18 h. Potency, µM (doses to about 46.1 µM), for the others: top-dose activity change, negative = cytotoxicity, most hits filed as cytotoxic. 410,000 tested, 0.76% active. AID 588856, 2011; further: potency means the concentration at half of the fitted maximal effect
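HepG2 CAGA-GFP cells (1000/well, DMEM with 1% FBS) received compound, then TGF-beta at 500 pg/mL final, and were incubated 18 hours at 37 degrees C. Viability was read by CellTiter-Glo luminescence. Media-only wells were set as complete cell-killing and DMSO as no toxicity.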
D3 antag – qHTS of D3 Dopamine Receptor Antagonist: qHTS. D(3) dopamine receptor (Homo sapiens), P35462. D3R cells, DiscoveRx beta-arrestin luminescence, antagonist mode; stronger effect = lower value. max response, negative = inhibition, %. 360,000 tested, 2.5% active. AID 652054, 2013; in the data active means max response below about -50%; inconclusive means no clear call, values can overlap the other calls; further: on the % scale 0 is the no-effect control and ±100 the full control effect
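Cells expressing the human receptor were seeded at 1500 cells/well, incubated overnight at 37 degrees C in 5% CO2, then exposed to library compounds with dopamine controls for 90 minutes at 37 degrees C before luminescent detection.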
ATXN2 expr inh – Primary qHTS for Inhibitors of ATXN expression; HEK-293 ATXN2-luciferase reporter, luminescence, 24 h; 360,000 tested, 0.72% active; AID 1745845, 2022; Potency, µM (highest dose often 57 µM), for the others: top-dose activity change, negative = inhibition, most hits filed as inhibitors; further: potency means the concentration at half of the fitted maximal effect; on the % scale 0 is the no-effect control and ±100 the full control effect; nearly all actives have a fitted effect of over 55% in size
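ATXN2-luciferase reporter cells (luciferase flanked by upstream and downstream ATXN2 gene portions) were treated 24 h at 37 °C with compounds at up to 57 uM. SteadyGlo luminescence gave expression; GF-AFC fluorescence gave viability.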
TGFb inhibitor – qHTS for Inhibitors of TGF-b; HepG2 CAGA-GFP TGF-b/SMAD3 reporter, GFP fluorescence, 18 h; TGF-beta stimulated, 500 pg/mL final; Potency, µM (top dose mostly 46.1 µM), inactives show at the highest dose activity, negative = inhibition, most hits filed as inhibitors; 410,000 tested, 1.2% active; AID 588855, 2011; further: potency means the concentration at half of the fitted maximal effect; on the % scale 0 is the no-effect control and ±100 the full control effect; nearly all actives have a fitted effect of over 65% in size
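Per well, imaged GFP fluorescence of HEPG2 CAGA-GFP cells gives the signal; cells get compound, then TGF-beta (500 pg/mL final), 18 h at 37 degrees C; %Activity versus -TGF-beta and +DMSO controls.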
Numbers without * were called inactive; [ ] = remark or other dose. Unless noted, the call rests on the fitted dose curve; in most records, active means well fitted curve in the direction sought with a large enough effect; inconclusive means small, poorly fitted or top-dose-only effect, or another doubt; inactive means no such curve, though single readings can be large; an effect the other way counts as inactive or inconclusive.

How did O=C1OC(CCN2CCCCC2)OC1(c1ccccc1)c1ccccc1 (configuration not stated) do in these assays?
S2 tox: inactive; ATXN2 expr inh: -4.5%

How did COc1ccc(-c2nn3c(=O)cc(CN4CCN(S(=O)(=O)c5ccc(C)cc5)CC4)nc3s2)cc1 do in these assays?
S2 tox: inconclusive; D3 ag: 11.6; HepG2 tox: -4.5%; ATXN2 expr inh: 3.5%; TGFb inhibitor: -22.0%

What do the screens show for `CSc1ncc(CN2CCCC(C(=O)c3ccccc3SC)C2)cn1` (configuration not stated)?
S2 tox: inactive; D3 ag: -17.2; HepG2 tox: -20.9%; D3 antag: -18.9; ATXN2 expr inh: -24.1%; TGFb inhibitor: -5.6%

How did S=P(N1CCOCC1)(N1CC1)N1CC1 do in these assays?
S2 tox: inactive; D3 ag: 34.1*; HepG2 tox: -22.4%; D3 antag: -0.9; ATXN2 expr inh: inconclusive; TGFb inhibitor: 6.5%

How did COc1cc(C)c(CNCCc2c[nH]c3ccccc23)cc1C do in these assays?
S2 tox: inconclusive; D3 ag: -17.4; HepG2 tox: 11.2µM*; D3 antag: 11.1; TGFb inhibitor: inconclusive

What do the screens show for `O=C(Nc1cccc(C(F)(F)F)c1)C1CCCN1S(=O)(=O)c1cccc2nsnc12` (configuration not stated)?
D3 ag: 9.6; HepG2 tox: -12.8%; ATXN2 expr inh: inconclusive; TGFb inhibitor: inconclusive

How did CC(=O)OC1CC[C@]2(C#N)[C@H]3CC[C@]4(C)[C@H](C5C=CC(=O)O5)CCC4(O)C3CCC2(O)C1 (some centres not stated) do in these assays?
S2 tox: inconclusive; D3 ag: -7.5; HepG2 tox: 10µM*; D3 antag: -9.3; TGFb inhibitor: -26.5%

What do the screens show for `Cc1ccc2c(c1)C1CN(C)CCC1N2` (configuration not stated)?
S2 tox: inactive; D3 ag: -21.3; ATXN2 expr inh: -1.0%[25.6 µM]

What do the screens show for `CCCN(CCC)C1CCc2ccc(O)cc2C1` (configuration not stated)?
S2 tox: inactive; D3 ag: 121.6*; HepG2 tox: -21.3%; ATXN2 expr inh: 2.2%; TGFb inhibitor: -22.2%

Results for CCN1CCN(Cc2cc(Br)cc(OC)c2O)CC1 ?
S2 tox: inactive; D3 ag: -38.1; HepG2 tox: 4.1%; D3 antag: -52.9*; ATXN2 expr inh: -8.6%; TGFb inhibitor: inconclusive

How did COP(=O)(OC)[C@@H](O)C(Cl)(Cl)Cl do in these assays?
S2 tox: inactive

How did COc1ccc(CCNCc2ccc(SC)cc2)cc1 do in these assays?
S2 tox: inactive; D3 ag: -34.7; HepG2 tox: -55.6%; D3 antag: -52.6*; ATXN2 expr inh: -26.0%; TGFb inhibitor: -2.4%

How did O=C(NN=Cc1ccc(N(CCCl)CCCl)cc1Cl)c1cccnc1 do in these assays?
S2 tox: inconclusive; D3 ag: -11.7; HepG2 tox: -55.7%; D3 antag: 4.4; ATXN2 expr inh: inconclusive; TGFb inhibitor: 5.01µM*

What do the screens show for `Cc1oc(-c2ccc(Cl)cc2)nc1CN1C(=O)CN=C(c2ccccc2)c2cc(Cl)ccc21`?
S2 tox: inactive; D3 ag: 0.7; HepG2 tox: 5.1%; ATXN2 expr inh: 10.3%; TGFb inhibitor: 2.8%

What do the screens show for `CCCCCn1c(N)c(C(=O)NCCN2CCOCC2)c2nc3ccccc3nc21`?
S2 tox: inactive; D3 ag: -0.2; HepG2 tox: -72.2%; D3 antag: 4.2; ATXN2 expr inh: -31.6%; TGFb inhibitor: inconclusive

Results for Fc1cccc(CN2CCN(c3ccc(Cl)cc3)CC2)c1 ?
S2 tox: inactive; D3 ag: 0.7; HepG2 tox: -19.0%; D3 antag: -71.5*; TGFb inhibitor: -15.5%

How did Cc1cc(/C=C2\C(=O)NC(=O)N(c3cccc(F)c3)C2=O)c(C)n1-c1cc(C(=O)O)cc(C(=O)O)c1 do in these assays?
S2 tox: inactive; D3 ag: 1.9; HepG2 tox: 18.9%; D3 antag: 13.2; ATXN2 expr inh: -1.8%[11.3 µM]; TGFb inhibitor: 3.4%

What do the screens show for `Fc1ccc(CCNCc2ccc(Br)cc2)cc1`?
S2 tox: inactive; D3 ag: -16.8; HepG2 tox: -64.7%; D3 antag: -56.4*; ATXN2 expr inh: -25.4%; TGFb inhibitor: -28.2%

Results for CCCCCn1c(N)c(C(=O)NCc2cccs2)c2nc3ccccc3nc21 ?
S2 tox: inactive; D3 ag: 16.2; HepG2 tox: -3.0%; D3 antag: 12.0; ATXN2 expr inh: -16.8%; TGFb inhibitor: -8.3%

Results for COc1cccc(CC(=O)N2CCN(Cc3cccc(Cl)c3)CC2)c1 ?
S2 tox: inactive; D3 ag: -3.9; HepG2 tox: -1.0%; D3 antag: 7.3; ATXN2 expr inh: -13.0%; TGFb inhibitor: -2.1%

How did C[C@@H](N)C(=O)c1ccccc1 do in these assays?
S2 tox: inactive; D3 ag: -3.9

Results for O=C1NCN(c2ccccc2)C12CCN(C(CCc1ccccc1)c1nnnn1C1CCCC1)CC2 (configuration not stated) ?
S2 tox: 31.6µM*; D3 ag: -1.8; HepG2 tox: -31.6%; D3 antag: -11.4; ATXN2 expr inh: inconclusive; TGFb inhibitor: 11.2µM*

How did Cc1cccc2c1=NC(=O)/C(=C/c1c(O)[nH]c(=O)[nH]c1=O)C=2 do in these assays?
S2 tox: inactive; D3 ag: -8.9; HepG2 tox: -5.3%; D3 antag: -11.4; ATXN2 expr inh: -4.3%; TGFb inhibitor: 1.0%

Results for O=C(c1ccc2c(c1)OCO2)C1CCCN(CC2CCCCC2)C1 (configuration not stated) ?
S2 tox: inactive; D3 ag: -26.2; HepG2 tox: -4.2%; D3 antag: -82.8*; ATXN2 expr inh: -3.3%; TGFb inhibitor: -2.9%

What do the screens show for `O=C(CCN1CCN(CCO)CC1)N1c2ccccc2Sc2ccc(C(F)(F)F)cc21`?
S2 tox: inactive; D3 ag: -34.3; HepG2 tox: -22.3%; D3 antag: -74.4*; ATXN2 expr inh: -21.7%; TGFb inhibitor: -7.9%
